Measurements: ChEMBL document CHEMBL3433997, “St. Jude Leishmania screening dataset” (2016)

Target: Hexose transporter 1 (Plasmodium falciparum) (UniProt O97467)
Test: ST_JUDE_LEISH: Cytotoxicity at 2uM final concentration against transgenic Leishmania Mexicana promastigotes LmPfHT that are glucose transport deficient and complemented with the Plasmodium falciparum hexose transporter. Activity is measured by DNA content using SYBR green in vitro
Assay type: functional

Structure (SMILES) | inhibition
CCC1CN2CCc3c([nH]c4ccccc34)C2CC1CC1=NCCc2c1[nH]c1ccccc21 (stereo not given) | 3.33%
O=C(/C=C/c1ccc(C(F)(F)F)cc1)N1CCc2cc3nccc(N4CCN5CCC[C@H]5C4)c3cc21 | 2.34%
NC(=O)c1ccsc1NC(=O)CNC(c1ccccc1)c1ccc(Cl)cc1 (stereo not given) | 2.82%
CCCC(=O)NC(c1cccs1)c1cc(Cl)c2cccnc2c1O (stereo not given) | 1.83%
CCc1c(CCNCCCCCCNCCc2ccc(OC)c(OC)c2C)ccc(OC)c1OC | 9.23%
CS(=O)(=O)NCCCNCc1cccc(-c2ccc(-c3nc4cc(C(F)(F)F)ccc4[nH]3)cc2)c1 | 3.88%
COc1cc2c(cc1O)[C@@H]1[C@H](O)[C@@H](O)C=C3CCN(C2)[C@H]31 | 3.79%
Cc1cc(=O)c(-c2ccc(Oc3ccc(C(F)(F)F)cc3)cc2)c(C)n1O | -2.25%
CCNc1cc(C(=O)N[C@@H](Cc2ccccc2)[C@H](O)CNCc2cccc(OC)c2C)cc(N2CCCCS2(=O)=O)c1 | 1.66%
CCN1CCN(c2ccc(Nc3c4ccccc4nc4ccccc34)cc2)CC1 | 10.6%
COc1ccc(C(=O)CCC(=O)N(CCSC(C)(C)C)Cc2ccc(-c3ccc(CNCCc4ccc(S(C)(=O)=O)cc4)cn3)cc2)cc1F | 9.03%
Cc1cc(C)c(-c2n[nH]c3c2C(c2cccc(Cl)c2)N(Cc2ccco2)C3=O)c(O)c1 (stereo not given) | 5.35%
O=C(NCCNc1ccnc(NCc2ccc(F)cc2)n1)c1cc2ccccc2s1 | 4.26%
COc1ccc2nc(N)nc(C)c2c1 | 2.86%
CCCn1cc2c(ccc3nc(N)nc(N)c32)n1 | 0.8%
CN(C)c1cc(NC(=O)Nc2ccc(SC(F)(F)F)cc2)c2ccccc2n1 | 0.11%
Fc1cccc(COc2ccc(Nc3ncnc4sc(C#CCNC5CCCC5)cc34)cc2Cl)c1 | 2.09%
O=C(c1ccc(-c2cnc3[nH]cc(-c4ccc(C(=O)N5CCOCC5)cc4)c3c2)cc1)N1CCOCC1 | -1.48%
Cc1cc(N[C@@H](Cc2ccccc2)C(=O)NC2CCCC2)nc(NCCCOC(C)C)n1 | 3.46%
N#Cc1ccc2c(c1)CCN(CCC1CCC(NC(=O)c3ccc(-c4ccccn4)s3)CC1)CC2 (stereo not given) | 9.45%

Structure (SMILES) | inhibition
COc1ccc2nccc([C@@H](O)CN3CCC(NC(=O)c4ccc5nc(-n6cccc6)sc5c4)CC3)c2c1 | 5.93%
CC(C)(C)CCN1CCC(NC(=O)c2ccc(-c3cccc(C(F)(F)F)c3)s2)CC1 | 5.61%
CC(C)CCN1CCC(Oc2ccc(NC(=O)c3ccsc3)cc2Cl)CC1 | 1.67%
O=C(Nc1ccc(C(F)(F)F)cc1)c1cccc(S(=O)(=O)NCC2CCCN(CC3CCCCC3)C2)c1 (stereo not given) | 2.62%
Cc1cccc2nc(-c3cccc(-c4cccc(NC(=O)c5ccc(C(N)=O)cc5)c4)c3)[nH]c12 | 1.11%
COc1cc(Cc2cnc(N)nc2N)cc(OCCNC(=O)OCc2ccccc2)c1OC | -1.55%
CCCNCc1ccc(-c2ccc(CN(C(=O)c3nn(-c4ccccc4)nc3C)C(C)CN(C)C)cc2)nc1 (stereo not given) | 0.07%
Cc1noc(-c2ccc3c(c2)CCN(CCC2CCC(NC(=O)c4cc5ccccc5[nH]4)CC2)CC3)n1 (stereo not given) | 2.28%
CCOC(=O)c1ccc(NC(=O)Nc2ccc(-c3ccc(-c4nc5cc(C(F)(F)F)ccc5[nH]4)cc3)cc2)cc1 | -0.19%
CC1CCCCC1N(C)C1CCN(CCCNC(=O)C=Cc2ccccc2Cl)CC1 (stereo not given) | -0.24%
COc1ccc(Cc2cnc(N)nc2N)cc1OCCCOc1ccccc1 | 0.92%
CNC(=O)c1nc(-c2ccccc2)[nH]c1NC(C)=O | 3.44%
N#Cc1cccc(NC(=O)Nc2cccc(-c3cccc(-c4nc5cc(F)ccc5[nH]4)c3)c2)c1 | 7.87%
COc1cc(Cc2cnc(N)nc2N)c2c(c1OC)OC(C)(C)C=C2 | 5.13%
CCc1nc2nc(C)cc(Nc3ccc4c(c3)OCCO4)n2n1 | 4.78%
COc1cccc(C2CCN(CCN3CCC(CNC(=O)c4ccc(-c5ccc(C(F)(F)F)cc5)cc4)CC3)CC2)c1 | 1.07%
Cc1sc2ncnc(Sc3nnc(N)s3)c2c1C | 3.89%
Cc1cc(=O)[nH]c(-n2nc(C)cc2NC(=O)C2(c3ccc(Cl)cc3)CCCC2)n1 | 66.3%
COc1ccc(C2CC(c3ccccc3)=NN2C(=O)c2ccc(Br)o2)cc1 (stereo not given) | 0.43%
COc1ccc(O)c(Cc2cnc3nc(N)nc(N)c3c2C)c1 | 11.2%
